# The list is not random: actives were taken first. Their share in the collection is about 3.7%.
# BRCA1 expr up = increases BRCA1 expression. MCF7-BRCA1-FFLuc reporter, luminescence, 48 h; response scale: scaled: vehicle 0%, 10 µM genistein 100%. Potency, µM (titrated, usually from 46.1 µM), for the others: top-dose activation, actives largely listed as activators. 380,000 compounds, 1.1% hits; also: potency is read from the fitted curve at half-maximal effect; nearly all actives have a fitted effect of over 80% in size
#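 Quantitative HTS in MCF7 cells stably reporting BRCA1 expression via firefly luciferase. Compound treatment lasts 48 h at 37 °C in phenol-red free MEM. Activation is expressed relative to genistein at 10 microM and DMSO.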
# PTHR1 ag = PTHR1 (human) receptor agonism; Q03431; HEK293 GP2 PTHR1 cells, GloSensor cAMP luminescence, 1 h; Potency, µM (titrated, usually from 115 µM), without a hit: at the top dose activation, most hits filed as activators; 410,000 compounds, 0.075% hits; also: potency is read from the fitted curve at half-maximal effect; nearly all actives have a fitted effect of over 55% in size
# Target sequence (Q03431 whole entry, looked up): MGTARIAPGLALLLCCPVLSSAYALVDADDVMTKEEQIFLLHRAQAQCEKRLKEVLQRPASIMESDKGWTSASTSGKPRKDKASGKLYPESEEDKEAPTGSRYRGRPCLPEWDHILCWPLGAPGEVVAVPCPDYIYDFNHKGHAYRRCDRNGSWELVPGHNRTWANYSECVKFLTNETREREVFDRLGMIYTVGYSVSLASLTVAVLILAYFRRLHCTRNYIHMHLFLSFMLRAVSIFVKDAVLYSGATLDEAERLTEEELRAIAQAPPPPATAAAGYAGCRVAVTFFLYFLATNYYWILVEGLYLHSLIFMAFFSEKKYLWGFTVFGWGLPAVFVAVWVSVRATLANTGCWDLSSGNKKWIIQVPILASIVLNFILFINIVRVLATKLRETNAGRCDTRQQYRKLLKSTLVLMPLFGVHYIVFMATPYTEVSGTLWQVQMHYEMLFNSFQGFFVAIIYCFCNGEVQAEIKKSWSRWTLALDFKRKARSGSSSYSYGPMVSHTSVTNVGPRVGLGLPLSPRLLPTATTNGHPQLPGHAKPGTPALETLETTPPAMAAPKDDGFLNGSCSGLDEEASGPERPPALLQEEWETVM
#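 HEK-293-derived GP2 cells expressing PTHR1 and a GloSensor cAMP reporter, 3,000/well, plated overnight, given luciferin plus IBMX (each 0.5 mM as added) for 1 h at 37 °C, then compound for 1 h at 37 °C. Luminescence was read after 15 min at room temperature.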
# RGS4 inh = inhibitors of human regulator of G protein signaling 4. Transcreener GDP fluorescence polarization, RGS4-accelerated GTP hydrolysis. Potency, µM (doses to about 114 µM), for inactives: at the highest dose activity change, negative = inhibition, hits mostly inhibitors. 390,000 compounds, 0.039% hits. AID 504845; also: potency is read from the fitted curve at half-maximal effect; % is scaled to controls: 0 for no effect and ±100 for the full control effect; nearly all actives have a fitted effect of over 75% in size
#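 MLSMR compounds (23 nl, pin-transferred) preincubated 10 min at room temperature with a 500nM (2x) first reagent, then RGS4 at 900nM (2x) plus Transcreener GDP mix added; fluorescence polarization (620/688 nm) read before and after 90 min at 30 °C.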
# DRD3 agonist = activates the human D3 dopamine receptor. P35462. max activation, %. AID 652048. D3R DiscoveRx beta-arrestin cells, luminescence, 90 min. 410,000 compounds, 0.58% hits; in the data active = max activation above about 30%; also: 0% is about no effect
#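 Agonist mode: compounds and dopamine controls were applied to plated cells for 90 min at 37 degrees C after an overnight attachment at 1500 cells/well. Luminescent read-out followed 30 - 60 minutes at room temperature with DiscoveRx detection reagent.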
# B2AR arrestin = agonists driving beta-arrestin recruitment to human beta2-adrenergic receptor | P07550 | beta-arrestin recruitment to beta2AR, cell-based reporter | Potency, µM (top dose mostly 46.1 µM), for inactives: at the highest dose activation, actives largely listed as activators | 330,000 compounds, 0.02% hits;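 also: potency is read from the fitted curve at half-maximal effect; 0% = DMSO controls and full agonism = EC100 isoproterenol or metaproterenol; nearly all actives have a fitted effect of over 65% in size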
# DRD3 antagonist = blocks the human D3 dopamine receptor; P35462; D3R cells, DiscoveRx beta-arrestin luminescence, antagonist mode; active compounds read low; max response, negative = inhibition, %; 360,000 compounds, 2.5% hits; in the data active = max response below about -50%; inconclusive = no clear call, values can overlap the other calls; also: % is scaled to controls: 0 for no effect and ±100 for the full control effect
#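 Cells plated overnight at 1500 cells/well, then exposed to library compounds with dopamine controls for 90 minutes at 37 degrees C. DiscoveRx reagent added for 30–60 minutes at room temperature; luminescence read, quantitative HTS format.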
# Numbers without * were called inactive; i = inactive; u = inconclusive; x = not tested or not shown; ! = a repeat was not active; [ ] = remark or other dose. Unless noted, calls follow the shape of the dose curve; as a rule, active = well fitted curve in the direction sought with a large enough effect; inconclusive = small, poorly fitted or top-dose-only effect, or another doubt; inactive = no such curve, though single readings can be large; an effect the other way counts as inactive or inconclusive.
SMILES,BRCA1 expr up,PTHR1 ag,RGS4 inh,DRD3 agonist,B2AR arrestin,DRD3 antagonist
CC(C)(C)c1ccccc1OCCOCCNCc1ccccc1,-22.9%,i,3.0%,20.8,-0.7%,-77.7*
COc1cccc(C(=O)Nc2nc(-c3ccc(S(=O)(=O)N4CCOCC4)cc3)cs2)c1,-61.3%,-22.2%,-9.0%[11.4 µM],0.2,-0.4%,50.7
COc1cc(-c2nc3ncccn3c2Nc2ccc(C)cc2C)ccc1O,x,-28.5%,-33.8%,-24.0,x,x
Cc1nc2scc(-c3ccccc3)c2c(=O)n1N=C1C=CC(=O)C=C1,4.6%,-41.5%,-136.4%,-18.3,0.2%,-82.6*
Cc1ccc(Nc2nc(CSc3nnnn3C)cs2)cc1,3.16µM*,11.5%[57.5 µM],-41.1%,-0.4,-0.2%,-9.5
Cc1cc(/C=C2/C(=O)N(C)C(=S)N2C)c(C)n1C1CC1,11.2µM*,-32.9%,-29.7%,-3.8,-2.6%,15.1
Cc1ccc2c(c1)C(=O)CC1(CCCCCC1)O2,-0.5%,-4.9%,-1.1%,-73.3,-1.8%,-114.6*
COc1nc(Cl)cn(-c2ccc(C)cc2)c1=O,-12.5%,i,21.9%,2.8,0.4%,7.8
CC(=O)c1ccc(S(=O)(=O)N2CCC(C(=O)Nc3ncc(C)s3)CC2)cc1,-1.7%,-25.4%,7.7%,-6.7,-0.7%,-3.3
Cn1c(C(=O)NCc2cccs2)cc2oc3ccccc3c21,12.6µM*,-38.1%[57.5 µM],26.1%,8.6,0.1%,5.5
Cc1ccc(CNC(=O)c2ccc(CS(=O)(=O)Cc3ccc(F)cc3)o2)cc1,x,-30.4%,-19.4%,-4.6,x,x
Cc1ccccc1Nc1nn2c(=O)c3ccc(C(=O)NCC(C)c4ccccc4)cc3nc2s1 (stereo unspecified),-52.8%,-35.3%,3.1%,8.3,x,x
Nc1cccc2c1C(=O)N(C(=O)/C=C/c1cccc(Br)c1)C2=O,-82.2%,-2.5%,u,17.0,5.1%,-11.0
Cc1ccccc1OCCCN1CCOCC1,34.8%,-5.8%,23.3%,-4.0,-0.1%,-8.7
COc1cc(C(C)=O)ccc1OCC(O)CN1CCN(c2ccc(C)c(C)c2)CC1 (stereo unspecified),-4.7%,-18.0%,-6.3%,-7.6,-0.5%,-52.2*
CCOC(=O)/C(C#N)=C1/C=CN(c2ccc(C)cc2)C=N1,u,i,12.1%,0.5,0.0%,3.8
O=S(=O)(c1ccccc1)c1nc(-c2ccccc2Cl)oc1N1CCCCCC1,x,-41.1%,-0.8%,-7.1,x,x
Cc1ccc(NC(=O)c2ccc(Nc3c([N+](=O)[O-])cc([N+](=O)[O-])cc3[N+](=O)[O-])cc2)cc1,-86.0%,-39.7%,u,-16.0,-1.7%,-76.8*
CC(=O)c1c(C)[nH]c(C(=O)COC(=O)c2ccc(C)s2)c1C,52.0%,i,-32.2%,38.7*,-0.1%,38.2
COC(=O)c1c(-c2ccc(OC)cc2)sc2ccccc12,x,x,x,x,2.5%,x
CCCCNCCOCCOc1ccccc1-c1ccccc1,-45.0%,i,13.3%,-6.0,-0.6%,-86.6*
Cc1cc(NC(=O)c2cc(-c3ccncc3)nc3ccccc23)ccc1Br,-74.6%,-11.1%,-14.0%,5.3,-1.0%,57.9
CC(C)NC(=O)c1[nH]nc2c1CCc1ccccc1-2,2µM*,i,-0.1%,-8.5,0.7%,-18.4
O=C(O)c1ccccc1Sc1ccccc1S(=O)(=O)NC1CCCCC1,-1.6%,-8.7%,-11.0%,31.7*,-0.4%,5.2
COc1ccc(NC(=O)C2CCN(S(=O)(=O)c3ccc(C)cc3)CC2)cc1OC,-7.6%,-10.5%[57.5 µM],6.4%,-3.0,-0.8%,-3.2
SMILES,BRCA1 expr up,PTHR1 ag,RGS4 inh,DRD3 agonist,B2AR arrestin,DRD3 antagonist
CN(C)CCOc1ccccc1Cc1ccccc1,-12.4%,-17.9%,3.9%,-81.7,-0.4%,-74.5*
C=CCNc1nc(Nc2ccccc2F)nc(OCC)n1,10µM*,i,10.6%,1.8,0.4%,10.4
Cc1cccc(OCC(=O)OCC(=O)N2CCN(C(=O)c3ccco3)CC2)c1C,13.1%,-19.7%,36.4%,2.3,x,4.0
CCOC(=O)c1ccc(NS(=O)(=O)c2cc(-c3onc(C)c3C)ccc2C)cc1,x,-78.8%,-5.6%,9.3,x,x
Cc1cc(C)n(-c2nnc(NC34CC5CC(CC(C5)C3)C4)nn2)n1,2.51µM*,-51.7%,u,-1.7,0.0%,-10.9
Cc1ccc(C)c(NC(=O)CN(C)C(=O)c2ccc(Cl)nc2)c1,30.5%,i,15.7%,0.6,-0.3%,-15.5
O=C(NC1CCN(Cc2ccccc2)CC1)c1[nH]c(C(F)(F)F)nc1-c1ccccc1,1.0%,-18.2%,x,-15.2,x,-85.4*!
C(=N\n1cnnc1)/c1ccc(OCc2ccccc2)cc1,12.6µM*,i,13.6%,8.0,0.2%,19.3
CC1c2ccccc2SC(CCCN(C)C)c2ccccc21 (stereo unspecified),-27.9%,i,-20.9%,-6.5,-0.9%,u
NC(=S)N/N=C/c1ccccc1OC(=O)c1cc2ccccc2oc1=O,11.8%,-20.6%,-14.3%,0.2,12.6µM*,-21.9
O=C(OCCn1c(=S)sc2ccccc21)c1ccccc1,u,-32.6%,u,3.3,x,-8.5
COc1ccc(NC(=O)CCCC(=O)O)cc1Cl,-13.8%,i,-3.0%,6.8,0.0%,-50.5*
Cc1ccc(C2Nc3cccc4cccc(c34)N2)s1,-35.3%,-11.8%,-15.1%,-2.8,4.1%,-60.6*
O=C(O)c1ccc(-c2nc3scc(-c4ccccc4)c3c(=O)[nH]2)cc1,0.0%,17.8µM*,24.3%,14.7,0.2%,-25.4
Cc1ccc(/C=C/c2onc(C)c2S(=O)(=O)N2CCC(C(=O)N3CCC(N(C)C(C)C)CC3)CC2)cc1,x,-9.9%,6.9%,-10.6,x,x
COc1ccc(C2C(C(=O)NCc3ccco3)c3ccccc3C(=O)N2C)cc1 (stereo unspecified),-15.3%,i,-21.6%,-0.4,0.2%,0.6
COc1ccc2c(CN(C)Cc3ccccc3)cc(=O)oc2c1,5.01µM*,-41.9%,x,3.0,x,10.6
CCOC(=O)c1ccc(NC(=O)C(C)N(c2ccc(OCC)cc2)S(C)(=O)=O)cc1 (stereo unspecified),8.3%,-10.8%,-25.4%,-10.8,x,x
Cc1ccc(C)c(N2CCN(C(=O)C3CCN(c4nc5ccc(C)cc5[nH]4)CC3)CC2)c1,x,-6.0%,-3.6%,-3.7,x,x
CC1(Oc2ccc(Cl)cc2)CCN(Cc2ccc(-c3ccccn3)cc2)C1 (stereo unspecified),-4.2%,-42.6%,x,-8.5,x,-121.2*
